# Screening data: PubChem, several laboratories
# Autophagy HCS: modulators of autophagy | calls only at 10 µM (by protocol) | 190,000 compounds, 0.98% hits | MEF GFP-LC3 puncta imaging; test concentration mostly 10 µM | AID 463193;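 active = percentage of spot-positive cells more than 3 SD above its plate mean, without a fluorescence outlier flag or 80% toxicity; inconclusive = no clear call, values can overlap the other calls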
# Efa HMGR inh: blocks class II HMG-CoA reductase of Enterococcus faecalis; purified E. faecalis HMGR, NADPH absorbance 340 nm kinetic; inhibition, % at 10 µM; AID 1066; 190,000 compounds, 0.41% hits;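 active = inhibition above a set limit, the median over all tested compounds plus 3 SD, cut at about 9.5% in these data; inconclusive = no clear call, values can overlap the other calls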;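 also: enzyme runs in reverse so mevalonate oxidation gives rising NADPH absorbance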
# INS promoter inh: TRM-6 insulin promoter activity inhibition; 130,000 compounds, 0.9% hits; TRM-6 cells (human fetal islet line), insulin promoter-eGFP reporter, imaging; reporter expression induced with tamoxifen; inhibition, % at 2 µM;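 active = inhibition above the mean plus 3 SD, with well images judged a real hit on visual review, cut at about 60% in these data, passing the limit was not always enough; inconclusive = inhibition over the cutoff but images rejected on review; inactive = inhibition not above the cutoff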
# Ins promoter up: MIN6 insulin promoter up-regulation. AID 1625. MIN6 insulin promoter-GFP reporter, high-content imaging; hits give high values. z-score at 5 µM. 190,000 compounds, 0.3% hits;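 active = z-score above 3 at 5 µM with at least 500 cells counted in the well; inconclusive = wells under 500 cells, flagged as cytotoxic or low count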
# Numbers stand for hits; – = inactive; ? = inconclusive; · = not tested or not shown; + = active, no number. Shown are actives, neighbours in structure and some others; about 1.9% of the full set was active somewhere.
SMILES,Autophagy HCS,Efa HMGR inh,INS promoter inh,Ins promoter up
Cc1ccc(S(=O)(=O)N2CCOCC2)cc1NC(=O)COC(=O)c1cc(=O)c2ccccc2o1,+,–,–,–
COc1ccccc1S(=O)(=O)Cc1ccc(C(=O)NCCN(C)C)o1,–,·,·,·
C(=N\c1c(-c2ccccc2)nc2n1CCS2)/c1ccccc1,–,–,–,–
CC(C)n1cc(/C=C2\NC(=O)N(c3cccc(Cl)c3)C2=O)c2ccccc21,+,–,–,·
CCCCCCOC(=O)C(C#N)c1nc2ccccc2nc1N1CCN(CC)CC1 (configuration not stated),+,–,–,–
Cc1ccc(NC2(c3nnnn3-c3c(C)cccc3C)CCCCC2)cc1,+,–,–,–
COc1cc2c(cc1OC)/C(=C/c1ccc(Br)cc1)C(=O)OC2,–,–,71.4,–
Cc1ccc(C(=O)N/N=C/C=C/c2ccccc2)o1,–,10.9,·,·
COc1ccc(-c2cc(-c3ccccc3)c(C#N)c(S(C)=O)n2)cc1 (configuration not stated),+,–,·,–
CCCCc1[nH]nc2c1C1(C(=O)N(CC)c3ccccc31)C(C#N)=C(N)O2 (configuration not stated),–,–,·,–
O=C(Nc1nnc(SCc2c(Cl)cccc2Cl)s1)c1ccc2ncsc2c1,–,–,·,–
CC(=O)NC1C(=O)N(CCc2ccccc2)c2ccc(Br)cc21 (configuration not stated),–,–,72,–
CNC(=O)c1cc(C)c(-c2ccccc2)s1,–,–,89,–
CCOc1ccc(OCCSc2nc3ccccc3c(=O)[nH]2)cc1,–,–,–,–
OC(COC(c1ccc(Cl)cc1)c1ccc(Cl)cc1)CN1CCCC1 (configuration not stated),+,–,–,–
CC(C)NC(=O)NC(=O)COC(=O)c1cccc(S(=O)(=O)N2CCCCC2)c1,–,–,–,4.6
Oc1c(C=C2N=c3ccccc3=N2)sc(=S)n1-c1ccccc1,–,–,·,–
Oc1ccc(-c2nc3c4c(ncn3n2)-c2ccccc2CC42CCCC2)cc1,–,–,–,–
O=C(CNC(=S)N(Cc1ccccc1)Cc1cccnc1)NC1CCCCC1,–,–,·,·
NC1=NC(c2ccccc2)N=C(Nc2ccccc2)N1 (configuration not stated),·,·,·,–
CCOC(=O)CC1C(=O)NCCN1c1nc2c(C)cccn2c(=O)c1/C=C1\SC(=S)N(CC(C)C)C1=O (configuration not stated),·,·,·,16.9
COC(=O)CN1C(=S)N(c2ccc(OC)cc2)C(=O)/C1=C/c1cccs1,–,–,–,–
c1csc(-c2cn3ccc4ccccc4c3n2)c1,–,–,86,–
CN1CCN(S(=O)(=O)c2ccc(Cc3ccc(S(=O)(=O)N4CCN(C)CC4)cc3)cc2)CC1,+,–,·,–
CN1CCN(CC(O)(c2ccc(Cl)cc2)c2ccc(Cl)cc2)CC1,+,–,·,–
SMILES,Autophagy HCS,Efa HMGR inh,INS promoter inh,Ins promoter up
CC(=O)c1cccc(NC(=O)CN2C(=O)C3C4C=CC(C4)C3C2=O)c1 (configuration not stated),–,–,–,–
O=C(CSc1nnc(-c2cccnc2)n1C1CCCCC1)NC1CCCC1,+,–,–,·
Cn1c(CSCc2ccccc2)nnc1SCC(=O)Nc1ccc(C(=O)O)cc1,–,–,·,–
COC(=O)c1c(-c2cccc(OC)c2)csc1N,–,–,·,·
CCOC(=O)c1[nH]c2ccccc2c1NC(=S)Nc1cc(C)ccc1C,–,–,76,–
Cc1ccc(C(=O)NNC2CC(=O)N(c3ccc4c(c3)OCCO4)C2=O)cc1 (configuration not stated),–,–,85,·
C(=N\Nc1nc(Nc2ccccc2)nc(N2CCCCC2)n1)/c1ccco1,–,–,·,–
O=S(=O)(Nc1ccc(N2CCCCC2)cc1)c1cccs1,–,–,·,–
CCCCCCN=CC1=C(O)C(C(=O)OC)C(C)(C)CC1=O (configuration not stated),–,–,93,–
CCn1c(C)c(C(C)=O)c(N2CCN(C(c3ccccc3)c3ccccc3)CC2)nc1=S,+,–,–,–
CC(/C=N/NC(=O)Cc1cccs1)=C\c1ccccc1,–,–,–,–
Cn1cc(CN2CCN(c3ncccn3)CC2)c(-c2cccc(Cl)c2)n1,–,9.6,·,–
Cc1ccc(C)c2sc(NC(=O)c3nc4ccccc4s3)nc12,–,–,–,–
C/C=C\C(=O)Nc1cccc(C2=NOC3(C2)C[C@H](C(N)=O)N(C(=O)[C@H]2CCC(=O)N2)C3)c1 (some centres not stated),·,·,·,–
O=c1c2ccc([N+](=O)[O-])cc2ncn1CCOc1ccccc1,–,–,·,–
CC(C)NC(=O)c1onc(CSc2ccccc2F)c1C(=O)O,–,–,–,–
CN(Cc1nc2ccccc2n1C)S(C)(=O)=O,–,–,–,·
Cn1cc(C(=O)N2CCc3ccccc3C2)c(=O)c2cc(S(=O)(=O)N3CCCCC3)ccc21,–,–,–,–
O=C(NCc1ccc2c(c1)OCO2)c1ccc(CN2CCOCC2)cc1,–,–,89,–
CC(Oc1ccc(Cl)cc1Cl)C(=O)Nc1ccc(N2CCN(C)CC2)cc1 (configuration not stated),+,–,–,–
CC(=O)N1c2ccccc2N(Cc2ccc(C)cc2C)C(=O)C1(C)C,+,–,·,–
COc1cc(/C=N/NC(=O)c2ccncc2)ccc1OC(=O)c1ccccc1Cl,–,–,·,–
COCCn1nnnc1C(C(C)C)N1CCSCC1 (configuration not stated),–,–,·,·
CCN(C(=O)c1cn(C)c(=O)c2cc(OC)c(OC)cc12)c1ccccc1C,–,–,81.0,–
Cc1ccccc1N=Cc1c(O)n(-c2nccs2)c(=O)c2ccccc12,–,–,–,–
SMILES,Autophagy HCS,Efa HMGR inh,INS promoter inh,Ins promoter up
CC(=O)Nc1c(C(=O)c2ccccc2)oc2ccccc12,–,–,71,–
Cn1c(CC(=O)c2ccc(Br)cc2)[n+](C)c2ccccc21,+,–,·,–
O=C(N=Nc1c(O)[nH]c2ccccc12)c1ccco1,–,–,–,–
CC(=O)Nc1ccc(S(=O)(=O)Nc2ccc3c(c2)C(=O)OC3)cc1,–,–,–,–
CCCc1[nH]nc2c1C1(C(=O)N(C(C)C)c3ccccc31)C(C#N)=C(N)O2 (configuration not stated),+,–,·,–
Cc1cc2c(cc1C)CSC(c1ccc3ccccc3c1O)SC2,–,–,63.0,–
Oc1ccc(C(c2nnnn2CCc2ccccc2)N2CCN(c3nc4ccccc4s3)CC2)cc1 (configuration not stated),·,·,·,–
CN1CCN(c2ccccc2NC(=O)c2ccc(N3CCCCC3)c([N+](=O)[O-])c2)CC1,–,–,·,–
COc1cc(C(=O)Nc2ccccc2C2COC(=O)C2=N)cc(OC)c1OC (configuration not stated),+,–,–,–
O=C(c1cc2cc([N+](=O)[O-])ccc2oc1=O)N1CCOCC1,–,–,–,–
COc1ccc(C2C(C(C)=O)=C(C)N=c3s/c(=C/c4ccc5c(c4)OCO5)c(=O)n32)cc1 (configuration not stated),–,–,–,–
CCCn1c(=NC(=O)c2c(-c3c(F)cccc3Cl)noc2C)c(C(=O)OCC)cc2c(=O)n3ccccc3nc21,+,–,–,–
CCCNCc1cc(OC)c(OCC(=O)NCCc2ccccc2)cc1Br,–,–,–,–
C/C(=N\NC(=O)c1cc(C(C)C)[nH]n1)c1ccco1,+,–,–,–
CC(C)(C)n1nnnc1SCC(=O)Nc1nn(-c2ccccc2)nc1C(N)=O,–,10.0,–,–
Cc1c(S(=O)(=O)N2CCN(c3ccccc3)CC2)c(=O)n(C)c(=O)n1C,·,·,·,–
COc1cc(NC(=S)NN2CCN(C)CC2)cc(OC)c1OC,–,–,–,–
